According to PubChem BioAssay (NCI):
Values joined by “and” are separate entries in the source; they are usually repeats but may differ in a detail not shown here. Equal entries are not always repeated. About 83,000 compounds went through this panel and 20% of them were active in at least one assay; those are over-represented in the sample as a whole.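 Assay: single dose, 48 h. Readout: percent growth (0 = no net growth; negative = cell death). Active: <10.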 Active and inactive are the calls of the source.

Legend:
Assay in all cases: NCI-60 one-dose screen, 48 h (100 = growth as untreated, 0 = no growth, -100 = all killed)
Settings in all cases: 10 µM unless noted
[1] = system: NCI-H23 lung
[2] = system: NCI-H226 lung
[3] = system: NCI-H322M lung
[4] = system: HOP-62 NSCLC
[5] = system: NCI-H460 lung
[6] = system: HOP-92 NSCLC
[7] = system: NCI-H522 lung
[8] = system: A549/ATCC NSCLC
[9] = system: 786-0 renal
[10] = system: COLO 205 colon

| SMILES | growth [1] | growth [2] | growth [3] | growth [4] | growth [5] | growth [6] | growth [7] | growth [8] | growth [9] | growth [10] |
| --- | --- | --- | --- | --- | --- | --- | --- | --- | --- | --- |
| Cc1ccc(S(=O)(=O)Nc2ccc3cc([N+](=O)[O-])ccc3c2[N+](=O)[O-])cc1 | 65.7% (inactive) and 92.6% (inactive) | 67.6% (inactive) and 95.5% (inactive) | 93% (inactive) and 93.1% (inactive) | 92.7% (inactive) and 95% (inactive) | 76.4% (inactive) and 91.3% (inactive) | 27.9% (inactive) and -8.68% (active) | 54.6% (inactive) and 85.3% (inactive) | 77.7% (inactive) and 91.2% (inactive) | 72.2% (inactive) and 85.9% (inactive) | 106% (inactive) and 96.6% (inactive) |
| Cc1cc(-c2ccc(NS(=O)(=O)c3ccccc3)c(C)c2)ccc1NS(=O)(=O)c1ccccc1 | 85% (inactive) and 97.8% (inactive) | 82.2% (inactive) and 92.1% (inactive) | 92.7% (inactive) and 121% (inactive) | 94.2% (inactive) and 111% (inactive) | 78% (inactive) and 87.6% (inactive) | 83.3% (inactive) and 88% (inactive) | 52.8% (inactive) and 64.8% (inactive) | 67% (inactive) and 80.5% (inactive) | 96.8% (inactive) and 107% (inactive) | 91.9% (inactive) and 121% (inactive) |
| NC(=O)NO | 102% (inactive) and 62.3% (inactive) | 106% (inactive) and 74.1% (inactive) | 107% (inactive) and 77.1% (inactive) | 109% (inactive) and 73.2% (inactive) | 106% (inactive) and 62.3% (inactive) | 101% (inactive) and 60.6% (inactive) | 98.7% (inactive) and 82.7% (inactive) | 94.8% (inactive) and 53.4% (inactive) | 103% (inactive) and 59.7% (inactive) | 118% (inactive) and 87.4% (inactive) |
| Clc1nc(Oc2ccccc2)nc(-c2cn(-c3ccccc3)c3ccccc23)n1 | 14.5% (inactive) | 80.2% (inactive) | 93.5% (inactive) | 101% (inactive) | 97.2% (inactive) | -40.8% (active) | 111% (inactive) | 102% (inactive) | 101% (inactive) | 98.1% (inactive) |
| Oc1c(Cl)cc(Cl)cc1Sc1cc(Cl)cc(Cl)c1O | 11.4% (inactive) and 6.4% (active) and 76% (inactive) | 94.5% (inactive) and 48.1% (inactive) and 88.3% (inactive) | 25.6% (inactive) and 33.1% (inactive) and 87.1% (inactive) | 85.8% (inactive) and 61.6% (inactive) | 7.66% (active) and 11.8% (inactive) and 62.3% (inactive) | -12.5% (active) and -28.3% (active) and 32.7% (inactive) | 2.94% (active) and -18.8% (active) and 48.9% (inactive) | – | 47.7% (inactive) and 104% (inactive) | 118% (inactive) and 87.9% (inactive) and 110% (inactive) |
| OCCN1CCN(CCCN2c3ccccc3Sc3ccc(Cl)cc32)CC1 | 66.4% (inactive) and 80.2% (inactive) | 96% (inactive) and 110% (inactive) | 64.2% (inactive) and 77.5% (inactive) | 61.4% (inactive) and 93.4% (inactive) | 64.3% (inactive) and 85.1% (inactive) | -2.25% (active) | 40.5% (inactive) and 57.5% (inactive) | – | 53.3% (inactive) and 71.3% (inactive) | -70.1% (active) and 73.3% (inactive) |
| O=C1OC2(c3ccccc31)c1ccc(O)c(O)c1Oc1c2ccc(O)c1O | 105% (inactive) and 102% (inactive) | 90.5% (inactive) and 121% (inactive) | 109% (inactive) and 130% (inactive) | 114% (inactive) and 101% (inactive) | 114% (inactive) and 109% (inactive) | 61.9% (inactive) and 120% (inactive) | 89.8% (inactive) and 84.1% (inactive) | – | 109% (inactive) and 117% (inactive) | 115% (inactive) and 117% (inactive) |
